# G9a block – inhibitors of human histone lysine methyltransferase G9a | Q96KQ7 | G9a H3K9 monomethylation, AlphaScreen, 2 h | Potency, µM (series often up to 102 µM), for the others: at the highest dose activity, negative = inhibition, actives largely listed as inhibitors | hit rate 8.8% among 350,000 | AID 504332; also: % is scaled to controls: 0 for no effect and ±100 for the full control effect; nearly all actives have a fitted effect of over 75% in size
#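 Using a bead-based AlphaScreen, monomethylated H3K9 product from 2 h room-temperature reactions (G9a 20 nM, peptide 500 nM, SAM 20 uM) was detected with 0.5 ug/mL rabbit anti-H3K9me1 antibody.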
# Sfp PPTase inh – inhibitors of Bacillus subtilis Sfp phosphopantetheinyl transferase | Q9F4F7 | Biochemical Sfp PPTase activity, qHTS | Potency, µM, without a hit: largest response in the series, negative = inhibition, hits mostly inhibitors | hit rate 3.5% among 310,000;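 also: the enzyme is Sfp with the accession as filed and its product quenches rhodamine fluorescence; 0% = enzyme reaction without inhibitor and -100% = no enzyme wells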
#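 Buffer: 50 mM Hepes-Na pH 7.6, 10 mM MgCl2, 0.01% Nonidet P-40, 0.01% BSA. Enzyme 15 nM, pre-exposed to compound 15 min; substrates then added and fluorescence change tracked over 30 min.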
# JMJD2A Tudor inh – JMJD2A Tudor domain (human) inhibition. O75164. AlphaScreen JMJD2A-Tudor / H3K4me3 peptide binding. Potency, µM (highest dose often 114 µM), for inactives: top-dose activity change, negative = inhibition, actives largely listed as inhibitors. hit rate 4.4% among 390,000; also: % is scaled to controls: 0 for no effect and ±100 for the full control effect; nearly all actives have a fitted effect of over 50% in size
# HP1b binding inh – blocks HP1-beta chromodomain binding to methylated histone tails; P83916; AlphaScreen HP1-beta / biotin-H3K9me3 peptide binding; Potency, µM (titrated, usually from 114 µM), for inactives: top-dose activity change, negative = inhibition, actives largely listed as inhibitors; hit rate 0.56% among 390,000; also: nearly all actives have a fitted effect of over 70% in size
#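 HP1-beta protein (50 nM final) preincubated 30 min at room temperature with biotinylated H3(1-18)K9me3 peptide (50 nM) in PBS pH 7.4, 0.01% Tween-20, then compound added for 30 min. AlphaScreen streptavidin donor/nickel chelate acceptor beads (10 ug/mL final), 30 min dark, luminescence read.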
# L3MBTL1 block – L3MBTL1 (human) inhibition; hit rate 0.66% among 230,000; Q9Y468; Potency, µM (series often up to 57.1 µM), for the others: top-dose activity, negative = inhibition, actives largely listed as inhibitors; AlphaScreen L3MBTL1–H3K9me1 peptide binding; also: % is scaled to controls: 0 for no effect and ±100 for the full control effect; nearly all actives have a fitted effect of over 60% in size
#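 L3MBTL1 (50 nM) pre-complexed 30 min with biotinylated H3(1-15)K9me1 peptide (75 nM), then compounds added for 30 min at room temperature; AlphaScreen streptavidin donor/nickel chelate acceptor beads (10 ug/mL final) read after 30 min dark incubation.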
# BAZ2B block – blocks human BAZ2B; Potency, µM (highest dose often 114 µM), without a hit: at the top dose activity change, negative = inhibition, most hits filed as inhibitors; AID 504333; hit rate 4.4% among 360,000; Q9UIF8; AlphaScreen BAZ2B-H3K14Ac peptide displacement; also: % is scaled to controls: 0 for no effect and ±100 for the full control effect; nearly all actives have a fitted effect of over 60% in size
#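 AlphaScreen luminescence quantifies BAZ2B engagement of H3K14Ac peptide; the protein and biotinylated peptide are both at 50 nM final, buffer PBS pH 7.4 with 0.01% Tween-20, all steps at room temperature.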
# Active calls of the source: *; u = inconclusive; x = no result given; [ ] = another dose, or the depositor's remark. The list is not random: actives were taken first. Their share in the collection is about 12%. Calls follow the shape of the dose curve; as a rule, active = well fitted curve in the direction sought with a large enough effect; inconclusive = small, poorly fitted or top-dose-only effect, or another doubt; inactive = no such curve, though single readings can be large; an effect the other way counts as inactive or inconclusive. Potency is read from the fitted curve at half-maximal effect.
SMILES,G9a block,Sfp PPTase inh,JMJD2A Tudor inh,HP1b binding inh,L3MBTL1 block,BAZ2B block
O=C1C2C3C=CC(C3)C2C(=O)N1CCCCCCN1C(=O)C2C3C=CC(C3)C2C1=O (stereo not given),-19%,-23%,-17%,27%,-2%,u
CNc1cc([N+](=O)[O-])ccc1N/C=C/C(=O)c1cccs1,u,8%,u,-7%,-23%,50µM*
CC(C)CN1CC2(CCN(S(=O)(=O)c3ccccc3)CC2)C1,-2%[12.7 µM],6%,x,x,x,x
CC1CCCN(C(=O)/C(=C/c2ccco2)NC(=O)c2ccccc2)C1 (stereo not given),45µM*,-18%,-21%,-1%,x,-9%
Cc1ccc(C)c(C(=O)C(C)Sc2nc3nn(-c4ccccc4)c(=O)c-3c3n2CCCCC3)c1 (stereo not given),-22%,12%,u,-9%,x,-30%
CS(=O)(=O)c1ccc(Sc2nc3ccccc3s2)c([N+](=O)[O-])c1,0%[59 µM],-5%,u,2%,-13%,-38%
O=C(CSc1ccc2c(c1)OCCO2)N1CCN(c2ccccc2O)CC1,50µM*,x,-25%,10%,u,-25%
COc1ccc2c(c1)[nH]c1c(N3CCN(Cc4ccc5c(c4)OCO5)CC3)ncnc12,x,-7%,u,-27%,-12%,45µM*
COc1ccc(C(=O)C2CCCN(Cc3cccn3-c3ccc(Cl)cn3)C2)c(OC)c1 (stereo not given),-19%,-23%,-29%,-16%,-9%,56µM*
Cn1c(=O)c(=O)n(C)c2cc(N3CCOCC3)c(NS(=O)(=O)c3ccc(Br)cc3)cc21,35µM*,45µM*,u,-4%,x,u
Cc1ccccc1-n1c(C)cc(/C=C2/C(=N)N3C(c4ccccc4)=CSC3=NC2=O)c1C,u,7%,-28%,-1%,-10%,-7%
CCOc1ccc(N=C2NC(=O)CS2)cc1,10%[0.501 µM],13%,-14%,33%,6%[2.29 µM],5%
CC(=O)N1CC=CC1(CC(C)C)C(=O)O (stereo not given),x,20%,x,x,x,x
Cc1ccc(S(=O)(=O)N2CCCN(c3nc(-c4cccs4)nc4ccccc34)CC2)cc1,x,x,-13%,39%,x,x
CCN(CC)S(=O)(=O)c1cccc(-c2n[nH]c(=S)n2/N=C/c2ccc(OC(F)F)cc2)c1,1.8µM*,u,u,u,-18%,u
CC(=O)c1cc(-c2ccccc2)n(CC(=O)NCc2ccccc2C)c1C,-8%[59 µM],x,0%,29%,x,-1%
CC(C)Sc1nc(N)c2c3c(sc2n1)CN(C)CC3,3.2µM*,5%,-17%,32%,-5%[11.4 µM],6%
Nc1ccccc1SCC(=O)Nc1ccc2c(c1)OCO2,67%,-5%,-16%,19%,x,9%
COCCNC(=O)CSc1nc(-c2ccc(C)cc2)nc2c1c(=O)n(C)c(=O)n2C,12%[59 µM],x,-5%,16%[57 µM],x,-1%
Cc1ccc(NNC(=O)c2cc(C)on2)c(C)c1,11µM*,-12%,-7%,1%,-6%,-14%
CCOC(=O)C1CCN(Cc2ccc3ccccc3c2)CC1,u,17%,56µM*,u,-6%,u
Cc1cccc([C@@H]2CN(C)CCc3c2cc(O)c(O)c3Cl)c1,x,79µM*,x,x,x,x
CC(O)/C=C/c1cccc[n+]1C (stereo not given),10µM*,-21%,40µM*,19%,-9%,4%
Cc1cccc(NC(=O)CCn2cnnn2)c1C,11%[59 µM],x,-14%,12%,x,-13%
CC(=O)N1CCc2c(sc3c2c(=O)n(Cc2ccccc2)c(=O)n3Cc2ccccc2Cl)C1,u,x,u,-9%,x,-31%
SMILES,G9a block,Sfp PPTase inh,JMJD2A Tudor inh,HP1b binding inh,L3MBTL1 block,BAZ2B block
CCOc1cc(C2Nc3ccccc3C(=O)N2Cc2ccco2)ccc1OCc1ccccc1Cl (stereo not given),x,x,-17%[57.1 µM],11%[57 µM],x,x
Cc1ccc(NC(=O)CN2CCN(Cc3ccccc3)CC2)c(Br)c1,u,-2%,7.1µM*,u,-17%,7%[0.457 µM]
CCOC(=O)C1CCN(Cc2c(O)c3ccccc3oc2=O)CC1,-6%,17%,-6%,29%,-13%,21%
CCN(C(=O)COC(=O)c1oc2ccccc2c1C)c1c(N)n(Cc2ccccc2)c(=O)[nH]c1=O,3%[12.7 µM],x,-22%,26%,-1%,-10%
O=C(NCCc1ccccc1)C1CCCN1S(=O)(=O)c1cccc2nsnc12 (stereo not given),-1%,8%,-2%,30%,x,-5%
N#Cc1c(-c2ccco2)cc(-c2cccnc2)nc1N,35µM*,-24%,-15%,49%,-16%,u
COc1ccccc1CN(C)C(=O)C(NC(=O)Cc1cccc2ccccc12)C(C)C (stereo not given),7.9µM*,10%,-28%,9%[57 µM],x,-9%
CC(NNC(=S)N1CCN(c2ccccn2)CC1)c1nccc2ccccc12 (stereo not given),x,x,20µM*,25µM*,x,x
CN1CCC2(CC1)CCN(C(=O)c1cccc(F)c1)CC2,2%[12.7 µM],17%,x,x,x,x
O=C1c2ccccc2C(=O)N1c1ccc(S(=O)(=O)N2CCOCC2)cc1,x,x,-4%,29%,x,x
CC(=O)Oc1ccc(C(=O)Nc2cccc(-c3nnc(-c4ccco4)o3)c2)cc1,50µM*,-2%,-20%,17%,6%,-29%
N#CCCNC(=O)CCN1CCOCC1,28µM*,8%,u,24%,2%,-4%
Cc1ccc2sc(N(CCCN(C)C)C(=O)c3ccc(S(=O)(=O)N4CCCCCC4)cc3)nc2c1C,50µM*,x,u,-21%,0%,u
COc1ccc(/C=C(\NC(=O)c2ccco2)C(=O)NCCc2nc3ccccc3[nH]2)cc1,x,9%,-28%,10%,-2%,-8%
CCc1ccc(C(=O)Nc2cc3c(cc2Cl)OCCCO3)cc1,63%,-4%,34%,67%,20%,20%
CC1=C(C(=O)OCc2ccccc2)N2C(=O)[C@@H](NC(=O)COc3ccccc3)[C@H]2SC1,u,u,-14%,24%,-4%,-9%
CC(C)OC(=O)C(CC(=O)O)NCc1ccccc1 (stereo not given),u,u,11µM*,u,-2%,-36%
C/C(CCC(=O)OC[C@@H]1O[C@H](C#Cc2ccccc2)C=C[C@@H]1Oc1ccc(C)cc1)=N/OC[C@@H](O)[C@H]1O[C@H]2OC(C)(C)O[C@H]2[C@@H]1O,x,14%,x,x,x,x
CC(=O)N[C@@H]1C(O[C@H]2O[C@H](C(=O)O)C(O)[C@H](O)[C@H]2O)[C@H](O)[C@@H](CO)O[C@H]1O[C@@H]1C(C(=O)O)O[C@@H](O[C@H]2[C@H](O)[C@@H](CO)OC(O)[C@@H]2NC(C)=O)[C@H](O)[C@H]1O (stereo not given in full),-44%[12.7 µM],26%,x,x,x,x
O=C(O)c1cc([N+](=O)[O-])c(N2CCCC2)c([N+](=O)[O-])c1,8.9µM*,1%,3%,9%,-29%,-14%
CC1(C2(O)CC(c3ccccc3)ON2)CCCCC1 (stereo not given),40µM*,-7%,x,x,x,42%
CCCCn1c(N)c(N(CCC(C)C)C(=O)CSc2nncn2-c2ccccc2)c(=O)[nH]c1=O,7.9µM*,x,-2%,30%,29%,u
O=C1C(=O)N(O)C2CCCCC2N1O (stereo not given),7.9µM*,-18%,u,21%,5%,u

# Assay outcomes from PubChem.
